Measured values taken from PubChem BioAssay AID686952 (The Scripps Research Institute Molecular Screening Center, 2013).
In all, about 3,200 compounds went through this assay and about 2,600 (81%) were called active. So high a share suggests a set chosen from earlier hits. A selection follows. Unmarked numbers belong to inactive results.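 Rule for the calls: active = activation above the all-compound mean plus 3 SD, ignoring values outside control-based bounds (cut at about 4.8% in these data); inactive = the rest.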

Assay: EDANS-DABCYL substrate optical interference, artefact control for kallikrein-7 zymogen activator project, biochemical, fluorescence intensity, high throughput (AID 686952);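 note: value is the 4 h activation minus the activation read at time zero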
Conditions: no enzyme, 4 h, at 7 µM, hits give high values, solvent 0%, active enzyme control 100%

| SMILES | activation |
| --- | --- |
| COC(=O)Cc1nc2c(N)nc(N)nc2[nH]c1=O | 16.8% (active) |
| Cc1cc2cc3n(c2nn1)N=C(Cl)CC3 | 37.9% (active) |
| CC1(C)CN(c2ccc(-c3ccnc4ncnn34)cc2)C1=O | 68.4% (active) |
| CC(C)(C)OC(=O)c1c(N)n(CCCN2CCCC2=O)c2nc3ccccc3nc12 | 80.7% (active) |
| Cc1ccsc1-c1cc(C(=O)O)c2c(ccc3ccccc32)n1 | 21.4% (active) |
| O=C(O)c1ccc2c3c(cccc13)C(=O)N(OS(=O)(=O)c1ccccc1)C2=O | 103% (active) |
| COc1c(N2CCN(C(=S)Nc3ccccc3F)C(C)C2)c(F)cc2c(=O)c(C(=O)O)cn(C3CC3)c12 (stereo not given) | -26% |
| c1ccc(-c2cn3cccnc3n2)cc1 | 72.3% (active) |
| Cc1cc2c(nc1C)CCCN2C | 2.55% |
| FC(F)(F)Oc1ccc(-c2cn3cccnc3n2)cc1 | 36.4% (active) |
| CCOC(=O)NN1C(=O)c2ccccc2NC1c1cccc(O)c1 (stereo not given) | 20.4% (active) |
| CC1CCCN(C(=O)c2cc(-c3ccco3)nc3ccccc23)C1 (stereo not given) | 35.5% (active) |
| COC(=O)C1=NN(c2ccccc2)C2C(=O)N(c3ccccc3OC)C(=O)C12 (stereo not given) | 14.9% (active) |
| C=CCn1c(N)c(S(=O)(=O)c2cccs2)c2nc3ccccc3nc21 | -4.5% |
| CC(=O)Oc1ccc2c(C)c(CC(C)O)c(=O)oc2c1 (stereo not given) | 80% (active) |
| Cc1cc(C)c2c(n1)nn1c(-n3ccnc3)cc(C)nc21 | 44.4% (active) |
| COCCCn1c(-c2cccs2)nc2nc3ccccc3nc21 | 24.8% (active) |
| O=C(O)c1cccnc1Sc1ncnc2sc3c(c12)CCC3 | 15.9% (active) |
| Cc1cccn2c(=O)c3cc(C#N)c(=NC(=O)c4cccnc4)n(CC4CCCO4)c3nc12 (stereo not given) | -72.9% |
| CC1(C)Oc2ccc3ccc(=O)oc3c2/C(=N/O)C1=O | 84.6% (active) |
| Nc1ccccc1-c1nc2ccncc2[nH]1 | 5.73% (active) |
| CCn1c(=N)c(C(=O)NCCCOC)cc2c(=O)n3cccc(C)c3nc21 | 74.4% (active) |

| SMILES | activation |
| --- | --- |
| CCN(CC(=O)Nc1c(F)cccc1F)C(=O)c1ccc(-c2ccc(C(C)=O)cc2)o1 | -16.2% |
| Cc1ccc(-c2nn(-c3ccccc3)cc2/C=C/C(=O)Nc2cccc(S(N)(=O)=O)c2)cc1 | 251% (active) |
| CC(=O)Nc1cc2ccc(OC(C)=O)cc2oc1=O | 127% (active) |
| COCCN(CCOC)c1nc(N)c2c(N)nc3c(c2c1C#N)CC(=O)N3Cc1ccc(Cl)cc1 | -34.7% |
| NC(N)=Nc1nc(-c2ccccc2)c2cc(Cl)ccc2n1 | -2.58% |
| CCOc1ccc(-n2c(SCC(=O)Nc3cc(C)c(NC(=O)c4ccccc4)cc3OC)nnc2-c2cccs2)cc1 | 19.4% (active) |
| COc1cc2c(cc1OC)C(C(C)C)=NC(C)(C)C2 | 72.2% (active) |
| O=c1oc2c(CN3CCCCC3)c(O)ccc2c2c1CCCCC2 | 68.6% (active) |
| CN1c2ccccc2-c2nc3ccccc3n2C1c1ccco1 (stereo not given) | 11.9% (active) |
| CN(C)C(=O)c1coc2nc3ccccc3nc12 | 110% (active) |
| Cc1oc2nc(SCC(=O)Nc3ccc(S(N)(=O)=O)cc3)nc(NC(=O)c3ccccc3)c2c1C | 3.36% |
| O=C(Oc1c(-c2ccco2)oc2ccccc2c1=O)c1cccnc1 | 18.8% (active) |
| CC(OC(=O)c1ccccc1NCCO)C(=O)Nc1ccnn1C(C)C (stereo not given) | 29.3% (active) |
| Cc1ccc2nc3c(cc(C(=O)NCCc4ccccc4)c(=N)n3CC3CCCO3)c(=O)n2c1 (stereo not given) | -37.3% |
| COCC(C)OC(=O)c1c(N)n(CCCN2CCOCC2)c2nc3ccccc3nc12 (stereo not given) | 19% (active) |
| Cn1cccc1/C=N/NC(=O)CNc1cccc2ccccc12 | 1.38% |
| O=C1NC(c2cccc(Cl)c2)Nc2ccccc21 (stereo not given) | 18.9% (active) |
| COc1ccc(C2=CC(c3cccc(OC)c3)n3nnnc3N2)cc1 (stereo not given) | -27.9% |
| CC1(C)CC(=O)c2cc(OCC(=O)NCC3CCCO3)ccc2O1 (stereo not given) | 57.9% (active) |
| COc1cccc(OCc2cc(/C=N/NC(=O)c3nc(Cl)c(Cl)c(N)c3Cl)ccc2OC)c1 | 59.5% (active) |
| CCOC(=O)C1=C(O)/C(=C/c2ccc(OCC(=O)Nc3ccc(C)cc3)cc2)N=C1C | 3.03% |
| Cc1cccn2c(=O)c3cc(C(=O)NCCN4CCOCC4)c(=N)n(Cc4cccnc4)c3nc12 | 18.1% (active) |

| SMILES | activation |
| --- | --- |
| CCOc1ccccc1C1C(C(=O)OC)=CN(C)C=C1C(=O)OC | -18% |
| CCCCN(C)CCCNC(=O)c1cc(-c2cccs2)nc2ccccc12 | -40.9% |
| COc1ccc(CNC(=O)COC(=O)C2=Cc3ccccc3OC2)cc1 | 11.3% (active) |
| Clc1ccc(-c2cccc3nccn23)cc1 | 11.3% (active) |
| COc1cc(/C=C/C(=O)Nc2ccc(OC)c(S(=O)(=O)N3CCOCC3)c2)ccc1OCC#N | 93.1% (active) |
| COc1cc(/C=N\NC(=O)c2nonc2N)c(OC)cc1Br | 74% (active) |
| O=C(Nc1nncs1)c1ccccc1NS(=O)(=O)c1cccs1 | 38.3% (active) |
| COc1cc(C(=O)N2C(=O)c3cccc(N)c3C2=O)cc(OC)c1OC | 122% (active) |
| CN(C(=O)c1cc2c(=O)n3ccccc3nc2s1)C1CCCCC1 | 23% (active) |
| COC(=O)c1ccc(C2C3=C(Nc4nnnn42)c2ccccc2OC3)cc1 (stereo not given) | 4.8% (active) |
| COc1ccc2oc(=O)c(C(=O)N3CCCC3)cc2c1 | 23.6% (active) |
| Cc1cccc(C)c1NC(=O)C(c1ccccc1)N1CC(=O)Nc2ccccc21 (stereo not given) | 24.8% (active) |
| CCN1CCN(C(=O)c2cc3cc4ccc(OC)cc4nc3s2)CC1 | -12.4% |
| CCCn1c(=NC(C)=O)c(C(=O)OCC)cc2c(=O)n3ccccc3nc21 | 32.4% (active) |
| O=C(OC1CCOC1=O)c1ccc(-c2nc3ccccc3s2)s1 (stereo not given) | 13.6% (active) |
| CCN(CC)CCCC(C)n1c2nc(=O)[nH]c(=O)c-2nc2cc(Cl)ccc21 (stereo not given) | 69.7% (active) |
| COc1ccc(CCNC(=O)Nc2ccc3c(c2)c(=O)n(C)n3C)cc1OC | 22.7% (active) |
| Nc1ccc2nn(-c3ccc(Cl)cc3)nc2c1 | 62.1% (active) |
| CNC(=O)COC(=O)c1cc(-c2ccc(OC)cc2)nc2ccccc12 | 97.4% (active) |
| CC(C)=NN1C(=O)c2ccccc2NC1(C)C | 24.5% (active) |
| CCCCCC(=O)Nc1ccc(-c2cn3cccnc3n2)cc1 | 28.5% (active) |
